Source: publication PMC7862700, “An all-to-all approach to the identification of sequence-specific readers for epigenetic DNA modifications on cytosine”

What was measured:
Assay in all cases: DAPPL (digital affinity profiling via proximity ligation, sequencing); 10 mM Tris-HCl pH 7.5, 50 mM NaCl, 1 mM DTT, 4% glycerol, room temperature, 30 min; GST-TFs on glutathione beads, 16-mer random dsDNA library, 0.1% formaldehyde crosslink after washing; high values mean tight binding
FLI1 = target: T1, FLI1 (Homo sapiens, UniProt Q01543 1-452); details: protein: recombinant; tags: N-terminal GST; dsDNA, one strand shown
T1 sequence: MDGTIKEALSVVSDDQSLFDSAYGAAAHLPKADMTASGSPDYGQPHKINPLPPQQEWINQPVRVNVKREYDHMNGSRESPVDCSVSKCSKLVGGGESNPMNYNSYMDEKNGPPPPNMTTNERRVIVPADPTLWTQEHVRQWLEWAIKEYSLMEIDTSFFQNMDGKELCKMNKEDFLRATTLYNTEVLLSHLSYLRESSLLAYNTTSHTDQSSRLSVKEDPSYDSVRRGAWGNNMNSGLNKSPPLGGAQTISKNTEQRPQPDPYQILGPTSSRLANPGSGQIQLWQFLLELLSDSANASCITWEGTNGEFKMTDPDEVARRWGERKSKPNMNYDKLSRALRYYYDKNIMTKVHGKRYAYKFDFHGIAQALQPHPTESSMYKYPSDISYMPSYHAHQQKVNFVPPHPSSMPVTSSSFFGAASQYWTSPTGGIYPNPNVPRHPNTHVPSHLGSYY
Method in brief: (§1)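 Pools of DNA-barcoded human transcription factors, expressed in yeast as GST fusions on glutathione beads and combined with a tag-only sample, were incubated with 200 nmole of a 16-mer random double-stranded DNA library. Incubation took 30 min at room temperature in Tris/NaCl/DTT/glycerol buffer and was followed by washing, 0.1% formaldehyde crosslinking, proximity ligation (BsaI/T4 ligase, 1 h, 37 °C), PCR amplification and sequencing on an Illumina NextSeq500. Binding signal is the ratio of a hexamer's read frequency for a factor to its frequency for the tag-only sample.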

ELK1 = target: T2, ELK1 (Homo sapiens, UniProt P19419 1-428); details: protein: recombinant; tags: N-terminal GST; dsDNA, one strand shown
T2 sequence: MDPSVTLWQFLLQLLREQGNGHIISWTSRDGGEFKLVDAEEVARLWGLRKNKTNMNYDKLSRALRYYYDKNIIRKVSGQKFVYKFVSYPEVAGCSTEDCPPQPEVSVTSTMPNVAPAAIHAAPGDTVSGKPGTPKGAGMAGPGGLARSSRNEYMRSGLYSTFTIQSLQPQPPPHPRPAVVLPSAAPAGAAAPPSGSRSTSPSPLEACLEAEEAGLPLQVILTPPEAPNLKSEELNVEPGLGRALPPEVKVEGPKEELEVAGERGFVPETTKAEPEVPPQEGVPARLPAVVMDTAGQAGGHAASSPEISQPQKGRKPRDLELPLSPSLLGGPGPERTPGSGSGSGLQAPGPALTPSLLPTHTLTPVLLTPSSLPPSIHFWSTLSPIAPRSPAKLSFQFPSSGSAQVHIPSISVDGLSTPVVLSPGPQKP
Method in brief: as §1

GABPA = target: T3, GABPA (Homo sapiens, UniProt Q06546 1-454); details: protein: recombinant; tags: N-terminal GST; dsDNA, one strand shown
T3 sequence: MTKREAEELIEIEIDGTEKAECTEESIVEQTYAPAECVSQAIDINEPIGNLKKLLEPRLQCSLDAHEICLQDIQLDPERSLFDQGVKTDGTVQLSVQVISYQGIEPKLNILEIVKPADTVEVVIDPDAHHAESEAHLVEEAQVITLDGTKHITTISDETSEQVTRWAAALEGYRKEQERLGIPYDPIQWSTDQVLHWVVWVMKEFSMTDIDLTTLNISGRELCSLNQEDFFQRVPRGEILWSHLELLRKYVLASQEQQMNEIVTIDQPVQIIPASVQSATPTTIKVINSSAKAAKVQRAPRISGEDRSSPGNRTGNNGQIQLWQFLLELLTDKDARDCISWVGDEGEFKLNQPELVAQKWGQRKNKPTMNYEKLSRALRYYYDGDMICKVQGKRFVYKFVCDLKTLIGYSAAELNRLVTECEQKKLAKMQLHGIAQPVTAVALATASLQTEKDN
Method in brief: as §1

ERG = target: T4, ERG (Homo sapiens, UniProt P11308 1-479); details: protein: recombinant; tags: N-terminal GST; dsDNA, one strand shown
T4 sequence: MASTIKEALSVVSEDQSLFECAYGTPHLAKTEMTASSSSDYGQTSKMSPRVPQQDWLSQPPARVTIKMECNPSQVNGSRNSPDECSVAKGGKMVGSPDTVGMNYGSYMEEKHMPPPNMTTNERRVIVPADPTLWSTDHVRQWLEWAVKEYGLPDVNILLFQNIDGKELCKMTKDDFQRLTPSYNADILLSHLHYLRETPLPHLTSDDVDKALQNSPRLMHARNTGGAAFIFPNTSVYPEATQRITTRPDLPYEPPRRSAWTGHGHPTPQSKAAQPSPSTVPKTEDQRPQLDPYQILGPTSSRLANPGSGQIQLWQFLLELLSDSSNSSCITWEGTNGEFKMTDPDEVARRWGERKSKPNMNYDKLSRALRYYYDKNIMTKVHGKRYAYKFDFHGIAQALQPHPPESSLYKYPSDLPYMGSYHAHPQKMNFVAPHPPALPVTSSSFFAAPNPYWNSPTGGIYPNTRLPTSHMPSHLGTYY
Method in brief: as §1

ELF1 = ELF1 (Homo sapiens, UniProt P32519 1-619); details: protein: recombinant; tags: N-terminal GST; dsDNA, one strand shown
Method in brief: as §1

EHF = target: T5, EHF (Homo sapiens, UniProt Q9NZC4 1-300); details: protein: recombinant; tags: N-terminal GST; dsDNA, one strand shown
T5 sequence: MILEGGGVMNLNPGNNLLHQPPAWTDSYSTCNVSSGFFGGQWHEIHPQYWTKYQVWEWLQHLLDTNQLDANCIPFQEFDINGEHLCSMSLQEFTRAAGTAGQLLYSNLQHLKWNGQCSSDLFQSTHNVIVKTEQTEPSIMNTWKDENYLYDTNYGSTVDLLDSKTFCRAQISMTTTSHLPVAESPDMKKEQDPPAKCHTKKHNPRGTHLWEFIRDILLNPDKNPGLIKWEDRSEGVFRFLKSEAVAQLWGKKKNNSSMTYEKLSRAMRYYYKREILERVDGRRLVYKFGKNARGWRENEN
Method in brief: as §1

SPI1 = SPI1 (Homo sapiens, UniProt P17947 1-270); details: protein: recombinant; tags: N-terminal GST; dsDNA, one strand shown
Method in brief: as §1

SPIB = SPIB (Homo sapiens, UniProt Q01892 1-262); details: protein: recombinant; tags: N-terminal GST; dsDNA, one strand shown
Method in brief: as §1

ELK3 = target: T6, ELK3 (Homo sapiens, UniProt P41970 1-407); details: protein: recombinant; tags: N-terminal GST; dsDNA, one strand shown
T6 sequence: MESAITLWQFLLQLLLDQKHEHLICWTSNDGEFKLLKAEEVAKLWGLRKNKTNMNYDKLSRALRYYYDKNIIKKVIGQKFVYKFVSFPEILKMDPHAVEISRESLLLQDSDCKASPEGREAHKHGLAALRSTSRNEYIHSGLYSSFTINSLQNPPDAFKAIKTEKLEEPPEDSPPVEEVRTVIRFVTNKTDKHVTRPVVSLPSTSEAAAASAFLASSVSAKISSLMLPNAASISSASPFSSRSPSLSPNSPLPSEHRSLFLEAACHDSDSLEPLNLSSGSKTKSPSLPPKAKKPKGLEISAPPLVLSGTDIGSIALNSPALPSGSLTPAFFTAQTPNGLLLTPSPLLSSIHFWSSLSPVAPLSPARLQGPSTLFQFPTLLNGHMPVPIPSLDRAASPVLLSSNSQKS
Method in brief: as §1

FEV = target: T7, FEV (Homo sapiens, UniProt Q99581 1-238); details: protein: recombinant; tags: N-terminal GST; dsDNA, one strand shown
T7 sequence: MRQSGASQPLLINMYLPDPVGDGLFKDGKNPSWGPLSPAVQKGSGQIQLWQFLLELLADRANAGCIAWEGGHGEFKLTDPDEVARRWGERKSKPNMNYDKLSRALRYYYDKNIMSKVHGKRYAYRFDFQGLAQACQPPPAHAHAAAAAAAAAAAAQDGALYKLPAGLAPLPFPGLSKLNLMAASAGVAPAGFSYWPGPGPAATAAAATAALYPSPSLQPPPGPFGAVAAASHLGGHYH
Method in brief: as §1

ETV5 = ETV5 (Homo sapiens, UniProt P41161 1-510); details: protein: recombinant; tags: N-terminal GST; dsDNA, one strand shown
Method in brief: as §1

HSF1 = HSF1 (Homo sapiens, UniProt Q00613 1-529); details: protein: recombinant; tags: N-terminal GST; chain copies: 3; dsDNA, one strand shown
Method in brief: as §1

SPIC = target: T8, SPIC (Homo sapiens, UniProt Q8N5J4 1-248); details: protein: recombinant; tags: N-terminal GST; dsDNA, one strand shown
T8 sequence: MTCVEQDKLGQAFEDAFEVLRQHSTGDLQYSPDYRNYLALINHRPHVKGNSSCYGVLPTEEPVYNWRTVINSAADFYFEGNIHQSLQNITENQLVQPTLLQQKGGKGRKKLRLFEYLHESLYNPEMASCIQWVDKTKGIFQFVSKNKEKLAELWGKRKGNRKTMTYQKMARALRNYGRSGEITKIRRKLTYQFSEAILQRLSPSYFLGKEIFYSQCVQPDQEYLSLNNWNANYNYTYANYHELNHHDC
Method in brief: as §1

ELF4 = ELF4 (Homo sapiens, UniProt Q99607 1-663); details: protein: recombinant; tags: N-terminal GST; dsDNA, one strand shown
Method in brief: as §1

ELK4 = target: T9, ELK4 (Homo sapiens, UniProt P28324-2 1-405); details: protein: recombinant; tags: N-terminal GST; dsDNA, one strand shown
T9 sequence: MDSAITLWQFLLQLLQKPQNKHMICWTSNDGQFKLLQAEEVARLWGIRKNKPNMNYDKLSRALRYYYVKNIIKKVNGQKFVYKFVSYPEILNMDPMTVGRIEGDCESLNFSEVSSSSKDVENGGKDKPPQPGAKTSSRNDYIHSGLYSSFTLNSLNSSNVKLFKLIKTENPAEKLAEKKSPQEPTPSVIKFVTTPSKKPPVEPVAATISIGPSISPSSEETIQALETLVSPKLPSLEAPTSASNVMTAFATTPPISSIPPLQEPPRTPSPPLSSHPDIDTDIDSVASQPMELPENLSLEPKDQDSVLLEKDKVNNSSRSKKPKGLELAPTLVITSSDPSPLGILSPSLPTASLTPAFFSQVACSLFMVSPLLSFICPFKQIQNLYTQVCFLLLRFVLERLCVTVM
Method in brief: as §1

ETV2 = target: T10, ETV2 (Homo sapiens, UniProt O00321 1-342); details: protein: recombinant; tags: N-terminal GST; dsDNA, one strand shown
T10 sequence: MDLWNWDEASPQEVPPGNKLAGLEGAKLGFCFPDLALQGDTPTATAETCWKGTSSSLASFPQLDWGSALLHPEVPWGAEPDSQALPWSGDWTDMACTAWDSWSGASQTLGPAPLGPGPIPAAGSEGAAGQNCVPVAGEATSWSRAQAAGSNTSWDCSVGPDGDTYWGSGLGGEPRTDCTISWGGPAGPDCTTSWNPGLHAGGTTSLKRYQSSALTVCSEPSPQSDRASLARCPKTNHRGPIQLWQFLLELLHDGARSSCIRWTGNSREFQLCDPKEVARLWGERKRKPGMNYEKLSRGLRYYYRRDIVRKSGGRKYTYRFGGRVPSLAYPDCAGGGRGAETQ
Method in brief: as §1

ELF3 = target: T11, ELF3 (Homo sapiens, UniProt P78545 1-371); details: protein: recombinant; tags: N-terminal GST; dsDNA, one strand shown
T11 sequence: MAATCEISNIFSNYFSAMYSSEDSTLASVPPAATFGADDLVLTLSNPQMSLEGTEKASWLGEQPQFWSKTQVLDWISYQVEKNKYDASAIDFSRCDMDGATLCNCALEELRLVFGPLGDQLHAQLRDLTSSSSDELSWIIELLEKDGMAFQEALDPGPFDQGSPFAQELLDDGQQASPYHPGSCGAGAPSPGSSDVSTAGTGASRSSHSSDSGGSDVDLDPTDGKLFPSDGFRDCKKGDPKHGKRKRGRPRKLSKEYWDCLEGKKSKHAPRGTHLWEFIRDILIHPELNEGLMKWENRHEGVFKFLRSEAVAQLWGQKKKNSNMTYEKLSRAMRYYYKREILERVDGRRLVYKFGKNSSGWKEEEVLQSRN
Method in brief: as §1

CRX = CRX (Homo sapiens, UniProt O43186 1-299); details: protein: recombinant; tags: N-terminal GST; dsDNA, one strand shown
Method in brief: as §1

ETV1 = ETV1 (Homo sapiens, UniProt P50549 1-477); details: protein: recombinant; tags: N-terminal GST; dsDNA, one strand shown
Method in brief: as §1

SPIB, sequence (Q01892 whole entry): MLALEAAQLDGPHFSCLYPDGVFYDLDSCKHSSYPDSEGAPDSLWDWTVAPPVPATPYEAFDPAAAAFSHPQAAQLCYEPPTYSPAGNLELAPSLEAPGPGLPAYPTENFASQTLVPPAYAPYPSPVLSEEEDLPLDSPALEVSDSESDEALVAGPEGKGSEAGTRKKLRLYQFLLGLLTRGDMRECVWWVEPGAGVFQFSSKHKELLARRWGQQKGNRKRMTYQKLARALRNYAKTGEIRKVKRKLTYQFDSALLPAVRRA
HSF1, sequence (Q00613 whole entry): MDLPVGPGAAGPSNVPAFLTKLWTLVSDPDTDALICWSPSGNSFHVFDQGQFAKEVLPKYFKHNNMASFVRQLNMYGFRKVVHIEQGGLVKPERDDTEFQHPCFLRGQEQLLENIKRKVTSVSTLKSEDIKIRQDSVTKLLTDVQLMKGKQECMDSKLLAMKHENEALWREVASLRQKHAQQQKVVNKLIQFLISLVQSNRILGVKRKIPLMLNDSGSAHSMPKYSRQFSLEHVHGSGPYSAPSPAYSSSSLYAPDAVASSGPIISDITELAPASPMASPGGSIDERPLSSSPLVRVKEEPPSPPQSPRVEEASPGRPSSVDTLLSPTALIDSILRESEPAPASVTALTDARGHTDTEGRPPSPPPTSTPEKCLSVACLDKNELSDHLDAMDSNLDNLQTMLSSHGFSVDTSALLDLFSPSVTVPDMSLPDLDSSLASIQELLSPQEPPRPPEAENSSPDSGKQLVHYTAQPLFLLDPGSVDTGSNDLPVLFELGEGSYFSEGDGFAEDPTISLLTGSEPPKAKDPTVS
ELF1, sequence (P32519 whole entry): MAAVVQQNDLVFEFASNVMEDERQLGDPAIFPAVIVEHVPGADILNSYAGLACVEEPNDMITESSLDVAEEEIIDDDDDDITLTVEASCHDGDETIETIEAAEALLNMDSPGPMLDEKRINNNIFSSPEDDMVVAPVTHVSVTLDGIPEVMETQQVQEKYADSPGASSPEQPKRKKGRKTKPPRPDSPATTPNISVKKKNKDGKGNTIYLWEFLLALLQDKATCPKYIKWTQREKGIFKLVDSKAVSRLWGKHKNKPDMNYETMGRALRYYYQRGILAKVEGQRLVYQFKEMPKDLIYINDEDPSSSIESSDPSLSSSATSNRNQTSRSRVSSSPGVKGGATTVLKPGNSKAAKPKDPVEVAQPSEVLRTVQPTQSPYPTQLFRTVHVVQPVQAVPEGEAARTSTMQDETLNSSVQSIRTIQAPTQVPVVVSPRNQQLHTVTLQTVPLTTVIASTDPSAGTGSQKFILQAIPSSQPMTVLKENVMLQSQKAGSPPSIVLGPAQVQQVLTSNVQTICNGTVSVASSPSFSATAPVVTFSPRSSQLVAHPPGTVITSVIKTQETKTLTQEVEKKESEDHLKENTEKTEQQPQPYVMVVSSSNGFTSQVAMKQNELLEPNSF
ETV1, sequence (P50549 whole entry): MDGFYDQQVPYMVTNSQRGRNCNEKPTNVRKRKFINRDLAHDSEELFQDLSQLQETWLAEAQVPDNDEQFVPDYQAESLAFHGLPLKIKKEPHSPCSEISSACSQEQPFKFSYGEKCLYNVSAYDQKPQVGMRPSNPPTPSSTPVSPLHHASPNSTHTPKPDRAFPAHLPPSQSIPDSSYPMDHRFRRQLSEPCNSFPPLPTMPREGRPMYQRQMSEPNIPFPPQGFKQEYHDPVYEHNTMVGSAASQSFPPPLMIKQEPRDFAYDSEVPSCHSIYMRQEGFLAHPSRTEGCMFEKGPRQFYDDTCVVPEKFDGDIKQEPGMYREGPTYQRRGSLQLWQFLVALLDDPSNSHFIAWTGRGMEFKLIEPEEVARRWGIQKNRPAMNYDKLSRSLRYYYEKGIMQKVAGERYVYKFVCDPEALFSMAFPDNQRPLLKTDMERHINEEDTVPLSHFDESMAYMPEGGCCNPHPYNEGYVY
ELF4, sequence (Q99607 whole entry): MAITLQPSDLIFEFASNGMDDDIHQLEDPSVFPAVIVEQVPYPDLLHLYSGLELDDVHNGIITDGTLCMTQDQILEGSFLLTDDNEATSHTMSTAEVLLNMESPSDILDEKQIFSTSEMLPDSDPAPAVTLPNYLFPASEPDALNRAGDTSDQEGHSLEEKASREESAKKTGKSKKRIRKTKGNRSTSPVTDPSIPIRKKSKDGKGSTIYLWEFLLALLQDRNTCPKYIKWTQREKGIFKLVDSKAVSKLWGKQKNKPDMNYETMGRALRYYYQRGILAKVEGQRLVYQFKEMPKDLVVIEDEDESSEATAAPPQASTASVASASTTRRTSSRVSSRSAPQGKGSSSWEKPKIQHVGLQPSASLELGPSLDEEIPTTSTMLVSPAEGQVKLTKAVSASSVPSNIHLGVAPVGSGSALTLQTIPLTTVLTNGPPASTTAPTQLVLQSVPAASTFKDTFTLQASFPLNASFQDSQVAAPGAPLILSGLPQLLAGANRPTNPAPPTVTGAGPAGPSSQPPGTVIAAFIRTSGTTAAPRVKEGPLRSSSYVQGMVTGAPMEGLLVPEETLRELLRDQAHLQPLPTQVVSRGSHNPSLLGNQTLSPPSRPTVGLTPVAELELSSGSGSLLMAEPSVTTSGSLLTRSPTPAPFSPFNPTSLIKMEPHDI
ETV5, sequence (P41161 whole entry): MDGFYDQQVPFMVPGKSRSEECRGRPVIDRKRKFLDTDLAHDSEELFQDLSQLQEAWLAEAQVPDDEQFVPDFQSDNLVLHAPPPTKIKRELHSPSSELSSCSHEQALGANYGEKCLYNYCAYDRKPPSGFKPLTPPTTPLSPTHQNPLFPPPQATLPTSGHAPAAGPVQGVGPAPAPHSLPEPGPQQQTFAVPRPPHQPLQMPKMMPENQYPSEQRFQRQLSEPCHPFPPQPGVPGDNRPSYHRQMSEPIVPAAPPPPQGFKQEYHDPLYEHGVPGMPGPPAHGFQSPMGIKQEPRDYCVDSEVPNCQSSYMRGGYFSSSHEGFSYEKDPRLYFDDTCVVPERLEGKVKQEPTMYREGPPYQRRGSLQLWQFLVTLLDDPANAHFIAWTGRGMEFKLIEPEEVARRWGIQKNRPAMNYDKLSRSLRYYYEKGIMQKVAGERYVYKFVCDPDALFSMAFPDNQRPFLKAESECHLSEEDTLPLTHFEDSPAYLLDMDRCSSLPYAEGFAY
CRX, sequence (O43186 whole entry): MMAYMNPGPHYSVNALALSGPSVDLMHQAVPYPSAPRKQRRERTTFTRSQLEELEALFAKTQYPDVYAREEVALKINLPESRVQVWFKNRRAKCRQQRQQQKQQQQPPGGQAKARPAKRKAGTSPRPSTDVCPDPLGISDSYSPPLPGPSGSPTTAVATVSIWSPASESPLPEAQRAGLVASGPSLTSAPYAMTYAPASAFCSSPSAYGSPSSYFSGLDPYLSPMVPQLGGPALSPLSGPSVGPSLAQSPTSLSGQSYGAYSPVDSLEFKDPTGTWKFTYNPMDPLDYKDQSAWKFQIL

TGTTTT
binding signal (FLI1): 1.36 fold enrichment (6-mer frequency, TF over GST control)
binding signal (ELK1): 1.32 fold enrichment (6-mer frequency, TF over GST control)
binding signal (GABPA): 1.35 fold enrichment (6-mer frequency, TF over GST control)
binding signal (ERG): 1.26 fold enrichment (6-mer frequency, TF over GST control)
binding signal (ELF1): 1.34 fold enrichment (6-mer frequency, TF over GST control)
binding signal (EHF): 1.35 fold enrichment (6-mer frequency, TF over GST control)
binding signal (SPI1): 1.43 fold enrichment (6-mer frequency, TF over GST control)
binding signal (SPIB): 1.3 fold enrichment (6-mer frequency, TF over GST control)
binding signal (ELK3): 1.43 fold enrichment (6-mer frequency, TF over GST control)
binding signal (FEV): 1.24 fold enrichment (6-mer frequency, TF over GST control)
binding signal (ETV5): 1.42 fold enrichment (6-mer frequency, TF over GST control)
binding signal (HSF1): 1.21 fold enrichment (6-mer frequency, TF over GST control)
binding signal (SPIC): 1.36 fold enrichment (6-mer frequency, TF over GST control)
binding signal (ELF4): 1.37 fold enrichment (6-mer frequency, TF over GST control)
binding signal (ELK4): 1.35 fold enrichment (6-mer frequency, TF over GST control)
binding signal (ETV2): 1.38 fold enrichment (6-mer frequency, TF over GST control)
binding signal (ELF3): 1.33 fold enrichment (6-mer frequency, TF over GST control)
binding signal (CRX): 1.23 fold enrichment (6-mer frequency, TF over GST control)
binding signal (ETV1): 1.29 fold enrichment (6-mer frequency, TF over GST control)
